Drawing on PubChem BioAssay AID1626 (SRMLSC, 2009), this text covers inhibition for 93 compounds.

Each structure is given as a SMILES string. The campaign covered roughly 220,000 compounds. About 2,000 (0.91%) were called active. Another 2% or so got no clear call; they are omitted. Cut-off read from the data, not from the text of the source: inconclusive = inhibition above about 80% without an active follow-up result; inactive = below that; test concentration not stated here. Only a sample is shown. Potency and affinity values are given separately.

The nature of the assay: M. tuberculosis H37Rv growth inhibitors, H37Rv strain (AID 1626).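 Note: bacteria incubated seven days before Alamar blue readout; 0% = bacteria only wells and 100% = bacteria with antibiotic wells.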 The conditions noted are these: stronger effect = higher value, concentration not given here.
For the compound `Cc1cc(C(F)(F)F)nc(SCc2ccc(C(=O)O)o2)n1`, the inhibition was -10.7% (inactive).

Turning to `COc1ccc(Cn2c(=S)[nH]c3ccsc3c2=O)cc1`, the inhibition was -1.7% (inactive).

As to `O=c1[nH]cc(COCC(F)(F)C(F)(F)C(F)(F)F)c(=O)[nH]1`, the inhibition was 5.87% (inactive).

As for `Cc1ccc(S(=O)(=O)N2CCC(C(=O)NNC(=O)c3ccccc3)CC2)cc1`, the inhibition is 0.71% (inactive).

Consider `C/C(=N\NC(=O)c1cc(-c2ccncc2)nc2ccccc12)c1ccc(OC(F)F)cc1`, for which the inhibition was 0.28% (inactive).

Consider `C#CCNC(=O)C1=C[C@H](c2ccc3c(c2)OCO3)C[C@H](OCCCCO)O1`, for which the inhibition was -6.12% (inactive).

On to `CCCCNC(=O)COC(=O)c1c2c(nc3ccccc13)/C(=C/c1cccs1)CC2`, for which the inhibition is 36.5% (inactive).

With `COc1ccc(NC(=O)COC(=O)c2c3c(nc4ccccc24)CCCC3)cc1`, the inhibition is -13.1% (inactive).

Turning to `CCc1cccc(C)c1NC(=O)COC(=O)c1c2c(nc3ccccc13)/C(=C\c1cccs1)CCC2`, the inhibition was 1.95% (inactive).

With `CC(C)CNC(=O)COC(=O)c1c2c(nc3ccccc13)/C(=C/c1cccs1)CC2`, the inhibition was 32.2% (inactive).

Take `COc1ccc(-c2[nH]ncc2CN2CCC(N3CCSCC3)CC2)cc1F`: the inhibition was -4.08% (inactive).

In the case of `CCOC(=O)C(/C=C(\C#N)C(=O)OCC)=C(/N)N1CCN(c2ccc(OC)cc2)CC1`, the inhibition was 6.53% (inactive).

In the case of `CCOC(=O)C(/C=C(\C#N)C(=O)OCC)=C(/N)N1CCN(c2ccccc2)CC1`, the inhibition is -0.44% (inactive).

For the compound `COc1ccc(C(=O)Nc2ccc(Cl)cn2)cc1Cl`, the inhibition was 12.4% (inactive).

For the compound `COC(=O)c1cc(NC(=O)CSc2nc(C)cc(=O)[nH]2)cc(C(=O)OC)c1`, the inhibition was -18.1% (inactive).

`Cc1ccc(N/C(N)=N/c2nc(C)cc(C)n2)cc1`: the inhibition was -3.3% (inactive).

Consider `CC(=O)Nc1ccc(N/C(N)=N/c2nc(C)cc(C)n2)cc1`, for which the inhibition is 4.6% (inactive).

Take `Cn1ccnc1Sc1ccc(/C=N/NC(=O)c2ccccc2[N+](=O)[O-])cc1[N+](=O)[O-]`: the inhibition is -13.1% (inactive).

On to `NC(=O)CSc1nnc(COc2ccccc2)n1CCc1ccccc1`, for which the inhibition was -4.55% (inactive).

For `Cc1ccc(CNC(=O)C23CN(Cc4ccccc4)CC2C(c2ccc([N+](=O)[O-])cc2)=NO3)cc1` (stereo not drawn), the inhibition is 7.16% (inactive).

Consider `CCc1c(C)c(C#N)c2nc3ccccc3n2c1N(C)C`, for which the inhibition is -1.31% (inactive).

As to `Cc1c(Cc2ccccc2)c(NCCN(C)C)n2c(nc3ccccc32)c1C#N`, the inhibition was -1.57% (inactive).

Consider `CCCCCc1c(C)c(C#N)c2nc3ccccc3n2c1-n1ccnc1C`, for which the inhibition is -1.65% (inactive).

On to `Cc1cc(NCCCO)n2c(nc3ccccc32)c1C#N`, for which the inhibition is 1.01% (inactive).

For `COC(=O)c1cc(C(=O)OC)cc(N2C(=O)CN=C2Nc2nc(C)cc(C)n2)c1`, the inhibition is -5.98% (inactive).

As to `Cc1cc(C)c(NC(=O)c2c[nH]c(=S)n2-c2ccc(F)cc2)c(C)c1`, the inhibition is -1.12% (inactive).

With `COc1ccc(-c2nc(C#N)c(NCCN(C)C)o2)cc1`, the inhibition was -2.85% (inactive).

Regarding `COc1cccc(-c2csc(N3CCN(C(=O)Nc4ccc(F)cc4)CC3)n2)c1`, the inhibition was 20.3% (inactive).

As for `COc1cccc(NC(=O)N2CCN(c3nc(-c4cccc(OC)c4)cs3)CC2)c1`, the inhibition was 79.8% (inactive).

For the compound `COc1cccc(-c2csc(N3CCN(C(=O)Nc4ccc(Cl)cc4)CC3)n2)c1`, the inhibition is 80% (inactive).

For the compound `COc1cccc(-c2csc(N3CCN(C(=O)Nc4ccccc4OC)CC3)n2)c1`, the inhibition was 0.17% (inactive).

With `CCOP(=O)(OCC)C1(O)C(=O)Nc2ccc(Br)cc21` (stereo not drawn), the inhibition was 0.14% (inactive).

For the compound `CCC1(C)Cc2c(sc3nnn(CC(=O)Nc4ccccc4)c(=O)c23)CO1` (stereo not drawn), the inhibition is -3.81% (inactive).

On to `CCOc1ccc(NC(=O)C(CC(=O)O)Cc2ccccc2)cc1` (stereo not drawn), for which the inhibition is -4.45% (inactive).

`O=c1oc2ccccc2cc1-c1ccccc1`: the inhibition was -5.07% (inactive).

For the compound `O=c1oc2ccccc2cc1-c1nc(-c2ccccc2)no1`, the inhibition was 23.2% (inactive).

For `O=c1oc2ccccc2cc1-c1ccc(O)cc1`, the inhibition is 30.4% (inactive).

As to `Cc1cccc(-c2noc(-c3ccoc3C)n2)c1`, the inhibition was 8.21% (inactive).

For `COc1ccccc1-c1nc(-c2cccc(C)c2)no1`, the inhibition was 9.74% (inactive).

As for `Cc1ccc(-c2csc(Cc3nc(-c4cc5ccccc5oc4=O)cs3)n2)cc1`, the inhibition was -1.52% (inactive).

With `COC(=O)c1sc(SC)c(S(=O)(=O)C(C)C)c1N/N=C(\C#N)C(=O)c1ccccc1`, the inhibition is -10.6% (inactive).

Turning to `COc1ccc(Cn2cc3c(-c4ccc(F)cc4)nnc-3c3cc(OC)c(OC)cc32)cc1`, the inhibition is 64.8% (inactive).

Turning to `CCOCC(=O)Nc1cc(Cl)ccc1C`, the inhibition was -11.6% (inactive).

As to `On1c(-c2ccccc2Cl)nc2ccccc21`, the inhibition is 12.4% (inactive).

As to `COc1ccc(CNC(=O)CC2C(=O)NCCN2CC(C)(C)C)c(OC)c1` (stereo not drawn), the inhibition is -2.94% (inactive).

Take `Cc1ccccc1OC(C)C(=O)NCc1cccnc1` (stereo not drawn): the inhibition is 1.38% (inactive).

Take `CCOC(=O)C1=C(CSCC(=O)OC)NC(=O)NC1c1cc(C)ccc1C` (stereo not drawn): the inhibition was 0.6% (inactive).

For the compound `Cc1cc(C)nc(NC(=O)/C=C/c2ccccc2Cl)n1`, the inhibition is -5.04% (inactive).

With `Cc1cc(C)nc(NC(=O)/C=C/c2ccccc2Cl)c1`, the inhibition was 9.12% (inactive).

Take `O=C(Cn1nc(-c2ccccc2)nc1-c1ccccc1)N1CCOCC1`: the inhibition was -4.2% (inactive).

Consider `COC(=O)[C@@]1(Cc2ccc(F)cc2)[C@H]2c3cc(C(=O)N(C)C)n(Cc4ccccn4)c3C[C@H]2CN1C(=O)c1ccccc1`, for which the inhibition is 8.03% (inactive).

With `OC(COc1ccc2ccccc2c1)Cn1ccnc1` (stereo not drawn), the inhibition is 51.7% (inactive).

In the case of `CCOC(=O)N1CCN(C(=O)CSCC(=O)Nc2nc(-c3ccc(Cl)s3)cs2)CC1`, the inhibition was 16.6% (inactive).

Turning to `O=C(CSCC(=O)N1CCN(c2ccccc2)CC1)Nc1nc(-c2ccc(Cl)s2)cs1`, the inhibition was 8.45% (inactive).

`CCOc1ccc(OCC(O)CNC2CCN(Cc3ccccc3)CC2)cc1` (stereo not drawn): the inhibition is 1.56% (inactive).

Regarding `OC(CNC1CCCC1)COc1ccc(-c2ccccc2)cc1` (stereo not drawn), the inhibition was 10.9% (inactive).

As to `O=C(OCc1ccc(C(=O)c2ccccc2)cc1)c1cccc(-c2nnc(-c3ccccc3)o2)c1`, the inhibition was 20.2% (inactive).

Regarding `O=c1oc(-c2ccccc2NS(=O)(=O)c2ccc3ccccc3c2)nc2ccccc12`, the inhibition is 7.84% (inactive).

In the case of `O=C(c1cc(-c2ccncc2)nc2ccc(Cl)cc12)N1CCN(Cc2ccc3c(c2)OCO3)CC1`, the inhibition is 0.94% (inactive).

As for `CCOc1ccc(NC(=O)Cn2nnc3c(cnn3-c3ccc(F)cc3)c2=O)cc1`, the inhibition is 3.8% (inactive).

On to `C/C(Cc1ccccc1)=N/NC(=O)CNC(=O)C(c1ccccc1)c1ccccc1`, for which the inhibition is -1.53% (inactive).

With `CCc1ccc(C2c3[nH]c4ccccc4c3CCN2C(=O)c2ccc(=O)n(C)n2)cc1` (stereo not drawn), the inhibition was 37.1% (inactive).

As to `CCc1ccc(C2c3[nH]c4ccccc4c3CCN2C(=O)c2cc[n+]([O-])cc2)cc1` (stereo not drawn), the inhibition is 7.89% (inactive).

`CCNC(=O)N1CCN(C(=O)NCC)CC1`: the inhibition was -2.46% (inactive).

For the compound `Cc1cc(/C=N/n2cnnc2)c(C)n1-c1ccc(Cl)cc1`, the inhibition was 8.9% (inactive).

Turning to `Cc1cc(/C=N/n2cnnc2)c(C)n1-c1ccc(Cl)cc1Cl`, the inhibition was 12.1% (inactive).

As to `CC(=O)Oc1ccc(C(=O)Nc2cc(NC(=O)c3ccc(OC(C)=O)cc3)cc(C(=O)NC(C)(C)C)c2)cc1`, the inhibition was -1.93% (inactive).

As to `CCN1CCC(O)(c2ccccc2)C(C(=O)c2ccccc2)C1` (stereo not drawn), the inhibition was 50.9% (inactive).

As to `CCCCN1CCC(O)(c2ccccc2)C(C(=O)c2ccccc2)C1` (stereo not drawn), the inhibition was 5.96% (inactive).

For `O=S(=O)(N1CCOCC1)N1CCN(c2ccc(F)cc2)CC1`, the inhibition is -7.1% (inactive).

`Cc1[nH]c(=O)[nH]c(=O)c1/C=C/C(=O)O`: the inhibition was -8.34% (inactive).

With `Nc1c(C(=O)OCC(=O)NCc2ccccc2)[nH]c(=O)[nH]c1=O`, the inhibition was -4.41% (inactive).

For `CCOc1ccc2nc(SCC(=O)N(C)C)[nH]c2c1`, the inhibition is -11.1% (inactive).

For the compound `CO/N=C(/CS(=O)Cc1ccc(Cl)cc1)c1ccc(Cl)cc1` (stereo not drawn), the inhibition is 1.17% (inactive).

As for `CCCNS(=O)(=O)c1ccc(OCC(=O)NCCC2=CCCCC2)cc1`, the inhibition is 13.8% (inactive).

On to `COC(=O)COc1ccc(S(=O)(=O)NCCC2=CCCCC2)cc1`, for which the inhibition was 25.1% (inactive).

As to `Cc1cccc(C)c1NC(=O)CNC(=O)CCC(=O)c1cccs1`, the inhibition was -5.43% (inactive).

Regarding `Cc1ccc(NC(=O)c2snc3ccc(Cl)cc23)cc1C`, the inhibition was 6.9% (inactive).

On to `CC(C)c1ccc(NC(=O)c2csnn2)cc1`, for which the inhibition was -0.83% (inactive).

As for `Cc1ccc(-c2nc3ccccc3n3nnnc23)cc1`, the inhibition is 4.17% (inactive).

With `Cc1ccc2nc(N3CCN(c4cccc(C)c4C)CC3)c3nnnn3c2c1`, the inhibition is -7.81% (inactive).

As for `CC(C)CNC(=O)CN1C(=O)NC(Cc2c[nH]c3ccccc23)C1=O` (stereo not drawn), the inhibition was -13.9% (inactive).

As to `O=C(NCC1CCN(S(=O)(=O)c2ccccc2)CC1)Nc1ccccc1`, the inhibition is 10.3% (inactive).

As to `O=C(N/N=C/c1cccc(O)c1)c1ccccc1O`, the inhibition is -7.64% (inactive).

For the compound `Cc1ccc(Cn2ccc(=O)c(OCc3ccccc3)c2C)cc1`, the inhibition is 1.78% (inactive).

With `Cc1ccc(Cn2ccc(=O)c(Cc3c(Cl)cccc3Cl)c2C)cc1`, the inhibition was 0.62% (inactive).

As for `CC(C)=Nc1ccccc1C1COC(=O)C1=N` (stereo not drawn), the inhibition was -1% (inactive).

On to `COc1ccccc1NC(=O)O/N=C(\N)c1ccccc1`, for which the inhibition was 11.1% (inactive).

On to `Cc1nc(CC(=O)c2ccc(O)c(C)c2O)cs1`, for which the inhibition is 7.54% (inactive).

`Cc1nnc(SCC(=O)N2CCC(c3noc4ccc(F)cc34)CC2)s1`: the inhibition was -0.75% (inactive).

For the compound `O=C(CSc1ccc2ccccc2n1)N1CCC(c2noc3ccc(F)cc23)CC1`, the inhibition was -2.15% (inactive).

For `COC(=O)C[C@H]1c2cc(C(F)(F)F)ccc2S(=O)(=O)N1C1CCCC1`, the inhibition was -3.21% (inactive).

With `O=C(Cc1ccc(Br)cc1)Nc1ccc(Cl)cc1`, the inhibition is -2.03% (inactive).
